Assay results taken from the supplement of paper PMC13380429.

System: Vero E6 infected with SARS-CoV-2
Experiment: inhibition of SARS-CoV-2 cytopathic effect; higher = more antiviral protection, active = above 15
Conditions: 48 h

Measured: inhibition of SARS-CoV-2 cytopathic effect

Cc1nc2cnc3ccc(C#Cc4cccnc4)cc3c2n1-c1ccc(C(C)(C)C#N)cc1
inactive: 1 nM -1.65% | 8.33 nM 8.23% | 100 nM -1.48% | 833.33 nM -1.07% | 10000 nM -1.26%

CC(C)c1nnc(-c2ccc(-c3ccccc3)nc2)n1-c1cccc2nonc12
inactive: 1 nM -5.81% | 8.33 nM -4.31% | 100 nM -0.24% | 833.33 nM 0.55% | 10000 nM -1.7%

c1cc(Cc2cnc[nH]2)ccn1 [immethridine]
inactive: 1 nM 0.32% | 8.33 nM 2.15% | 100 nM 0.76% | 833.33 nM 4.67% | 10000 nM 1.99%

NS(=O)(=O)c1cc(C2(O)NC(=O)c3ccccc32)ccc1Cl (stereo not given) [chlorthalidone]
inactive: 1 nM -0.87% | 8.33 nM -0.18% | 100 nM 4.69% | 833.33 nM -3.83% | 10000 nM -3.63%

O=C(O[C@H]1C[N+]2(CCCOc3ccccc3)CCC1CC2)C(O)(c1cccs1)c1cccs1 [aclidinium]
inactive: 1 nM -0.75% | 8.33 nM -1.25% | 100 nM -2.4% | 833.33 nM 1.93% | 10000 nM 1.6%

Cc1nc2ccccc2n1Cc1ccc(Cl)cc1 [chlormidazole]
inactive: 1 nM -3.42% | 8.33 nM -1.1% | 100 nM -6.27% | 833.33 nM -3.55% | 10000 nM -4.49%

CC(C)(C)C(=O)OCOC(=O)[C@@H]1N2C(=O)[C@@H](NC(=O)[C@H](N)c3ccccc3)[C@H]2SC1(C)C [pivampicillin]
inactive: 1 nM 3.04% | 8.33 nM 3.24% | 100 nM 2.48% | 833.33 nM 0.64% | 10000 nM -3.25%

CCCC(C)C1(CC)C(=O)NC(=O)NC1=O (stereo not given) [pentobarbital]
inactive: 1 nM 2.05% | 8.33 nM 2% | 100 nM 1.92% | 833.33 nM -1.44% | 10000 nM -1.04%

CC(C)(C)c1ccc(C(=O)Nc2cn3cc(-n4ccnc4)ccc3n2)cc1
inactive: 1 nM 2.98% | 8.33 nM 0.55% | 100 nM 2.27% | 833.33 nM 2.13% | 10000 nM -0.45%

CC(C)(CCCCCC(O)CCCCCC(C)(C)C(=O)O)C(=O)O [bempedoic-acid]
inactive: 1 nM 0.91% | 8.33 nM 0.43% | 100 nM 0.18% | 833.33 nM 0.98% | 10000 nM 1.16%

C1CCC2(CC1)CCNCC2 [4,4-pentamethylenepiperidine]
inactive: 1 nM 0.06% | 8.33 nM 0.78% | 100 nM -1% | 833.33 nM 1.32% | 10000 nM 0.37%

CO[C@@]1(NC(=O)C(C(=O)O)c2ccc(O)cc2)C(=O)N2C(C(=O)O)=C(CSc3nnnn3C)CO[C@@H]21 (stereo not given in full) [moxalactam]
inactive: 1 nM 1.45% | 8.33 nM -1.13% | 100 nM -0.85% | 833.33 nM -1.15% | 10000 nM 1.01%

CCOC(=O)[C@@H](N)Cc1ccc(-c2cc(O[C@H](c3ccc(Cl)cc3-n3ccc(C)n3)C(F)(F)F)nc(N)n2)cc1 [telotristat-ethyl]
inactive: 1 nM -0.32% | 8.33 nM 2.88% | 100 nM -1.08% | 833.33 nM 4.77% | 10000 nM 2.26%

C[C@@H]1C[C@H]2[C@@H]3CCC4=CC(=O)C=C[C@]4(C)[C@@]3(Cl)[C@@H](O)C[C@]2(C)[C@@]1(OC(=O)c1ccco1)C(=O)CCl
inactive: 1 nM -0.2% | 8.33 nM -2.64% | 100 nM -2.34% | 833.33 nM -2.86% | 10000 nM 3.12%

C[C@@]12CCc3occc3[C@H]1CC[C@@]13C[C@@H](CC[C@H]12)[C@@](O)(CO)C3 [cafestol]
inactive: 1 nM -4.07% | 8.33 nM -1.86% | 100 nM 2% | 833.33 nM 2.62% | 10000 nM 1.59%

O=C1NCCN1CCN1CCC(c2cn(-c3ccc(F)cc3)c3ccc(Cl)cc23)CC1 [sertindole]
inactive: 1 nM -2.53% | 8.33 nM -4.63% | 100 nM -2.36% | 833.33 nM -5.98% | 10000 nM -11.3%

CCCC(=O)O[C@]1(C(=O)COC(C)=O)CC[C@H]2[C@@H]3C[C@H](F)C4=CC(=O)C=C[C@]4(C)[C@@]3(F)[C@@H](O)C[C@@]21C [difluprednate]
inactive: 1 nM 1.05% | 8.33 nM 1.55% | 100 nM 1.52% | 833.33 nM 1.03% | 10000 nM 6.96%

CC(C)CC(=O)N[C@H](C(=O)N[C@H](C(=O)N[C@@H](CC(C)C)[C@@H](O)CC(=O)N[C@@H](C)C(=O)N[C@@H](CC(C)C)[C@@H](O)CC(=O)O)C(C)C)C(C)C [pepstatin]
inactive: 1 nM 1.4% | 8.33 nM 0.77% | 100 nM -0.17% | 833.33 nM -1.52% | 10000 nM -4.53%

CCCCCCCC/C=C\CCCCCCCC(=O)NCCO [oleoylethanolamide]
inactive: 1 nM 1.05% | 8.33 nM -0.89% | 100 nM -0.87% | 833.33 nM 0.17% | 10000 nM -4.33%
